# Measurements reported in PubChem BioAssay (NCI).
# Several values for one entry are separate records, joined by “and”; a condition that tells them apart may be missing. Equal entries are not always repeated. The panel holds about 83,000 compounds, 20% with a hit somewhere; the sample as a whole holds those more often.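 Treatment: one concentration, 48 hours, 96-well format. Scoring: percent growth, with anything below 10 considered active.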 Values without a mark were called inactive. Activity calls are given as the source filed them.
# System: MDA-MB-468 breast
# Assay: NCI-60 one-dose screen, 48 h (100 = growth as untreated, 0 = no growth, -100 = all killed)
# Conditions: 10 µM unless noted
row,SMILES,growth
1,CCCCCCCCCCCC[N+](C)(C)Cc1ccccc1,-26.4% (active)
2,O=C(/C=C1\C=CN(CCCCO)c2ccccc21)n1ccc2ccccc21,98%
3,O=C(O)C1CSC(c2ccccc2)N1 (centres undefined),96.7%
4,COc1ccc(C2=Nc3c(C)nn(-c4ccccc4)c3NC(c3ccc(Oc4ccnc5cc(Cl)ccc45)c(OC)c3)C2)cc1 (centres undefined),80.3%
5,CCCc1cc(=O)oc2c(C(=O)CC(C)C)c(O)c(CC=C(C)C)c(O)c12,1.81% (active)
6,Cc1cc2cn3c4ccc(O)cc4nc(N)c3c2cc1C,-9.7% (active)
7,COc1ccc(/C=N\NC(=O)CN2CCN(c3cc4c(cc3F)c(=O)c(C(=O)N/N=C/c3ccc(OC)cc3)cn4C3CC3)CC2)cc1,84.3%
8,CCCCC(=O)Nc1c(C(=O)Nc2ccccc2)sc2nc3c(cc12)C(OC(=O)CCCC)CCC3 (centres undefined),56.2%
9,COc1cc(C)cc2oc3oc(=O)c(-c4nc5ccccc5s4)cc3c(=O)c12,104%
10,CCCCCCCCCCCCCC[n+]1ccc(C)cc1,-29.9% (active)
11,C=CC(C)C(C)(C)O (centres undefined),106%
12,Clc1ccc(Sc2nc(NC3CC3)nc(Sc3ccc(Cl)cc3)n2)cc1,91.2%
13,CN(C)c1ccc(C(c2ccc(O)cc2)c2ccc(N(C)C)cc2)cc1,1.1% (active)
14,COc1ccc(-c2nc3cc(Cl)c(Cl)cc3n2CC(=O)N=Nc2c(O)[nH]c3ccc(Br)cc23)cc1,-71% (active)
15,CC(=O)C1=C(O)C=C2Oc3c(C(=O)/C=C/c4cc(C(F)(F)F)cc(C(F)(F)F)c4)c(O)c(C)c(O)c3[C@]2(C)C1=O,-69.3% (active)
16,CCOC(=O)C(CCC1=NC(C)(C)CC(C)O1)C(=O)OCC (centres undefined),70.5%
17,CCOC(=O)n1ccn(C)c1=S,103%
18,CC/C(=C(/c1ccc(Cl)cc1)c1ccc(OCCN2CCCCCC2)cc1)c1ccccc1,78.3%
19,COc1ccc([C@@H]2c3[nH]c4ccccc4c3CC3C(=O)N(C4CCN(Cc5c(F)cccc5F)CC4)CC(=O)N32)c(OC)c1 (some centres undefined),40.6% [5.26 µM]
20,COc1cc2nccc(Oc3ccc(NC(=O)C4(C(=O)Nc5ccc(F)cc5)CC4)cc3)c2cc1O,86.4%
21,CN(Cc1ccccc1)c1nc(Cl)c(C2CC(c3ccc(Cl)cc3)=Cc3[nH][nH]c(=O)c32)s1 (centres undefined),106%
22,CC1=CC(O)C2CC1C2(C)C (centres undefined),105% and 100%
23,CC(C)C[C@@H](NC(=O)[C@@H](Cc1ccccc1)NC(=O)c1cnccn1)B1O[C@H]2[C@H](O)[C@@H](C(=O)NCCCC[C@@H]3NC(=O)[C@@H](Cc4ccccc4)NC(=O)[C@H](CC(=O)O)NC(=O)CNC(=O)[C@H](CCCN=C(N)N)NC3=O)O[C@@H](CN)[C@H]2O1,-45.5% (active)
24,COc1ccc(C(=O)c2sc3nc4c(c(-c5cccnc5)c3c2N)CCCC4)cc1OC,102%
